Assay results taken from PubChem BioAssay.
Active and inactive are the calls of the source.

Columns and labels:
Albumin (Bos taurus) = Albumin (Bos taurus) (UniProt P02769); test: compounds binding labelled BSA control protein – biochemical, small-molecule microarray, Alexa647 label, 635/667 nm fluorescence, artefact control for SMM control protein annotation, profiling panel (AID 1118); settings: BSA-A647 binding, fluorescence 635 nm, higher = more signal;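 further: score merges 667 nm emission intensity and signal-to-noise per printed compound spot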
[1] = probe aXIP binding to arrayed compounds – biochemical, NeuroSMM set, 635/667 nm fluorescence, primary screen (AID 1119); settings: small-molecule microarray, higher = more signal, called active from +8 up or from −8 down;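 further: probe is the protein aXip251-270 applied at 1 µg/mL to compound-printed slides; binding of probe to printed compounds measured as 667 nm fluorescence plus signal to noise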
[2] = probe aNOTCH3 binding on compound microarray – biochemical, small-molecule microarray, 635/667 nm fluorescence, primary screen (AID 1120); settings: higher = more signal;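 further: probe is a biotin-tagged antibody raised against NOTCH3 rather than NOTCH3 protein; score merges spot fluorescence near 667 nm with spot signal to noise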
[3] = probe aNOTCH2 binding on compound microarray – biochemical, small-molecule microarray, 635/667 nm fluorescence, primary screen (AID 1121); settings: higher = more signal;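 further: score merges feature fluorescence read at 667 nm with its signal to noise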
[4] = molecular target: Carbonic anhydrase 2 (Homo sapiens) (UniProt P00918); test: compounds binding carbonic anhydrase 2 – biochemical, small-molecule microarray, Alexa647-labelled CAII, profiling panel (AID 1122); settings: CAII-A647 binding fluorescence, higher = more signal
[5] = COS7 lysate on small-molecule microarray, probe aHis, 635 nm (AID 1123); settings: COS7 cell lysate, fluorescence, higher = more signal;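 further: z-score combines 667nm fluorescence intensity with signal-to-noise per printed compound spot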
[6] = probe aLAP1 signal on lysate-treated microarray – cell lysate, small-molecule microarray, COS7 lysate, primary screen (AID 1124); settings: probe aLAP1, fluorescence, higher = more signal;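 further: lysate comes from COS7 cells expressing LAP1 and is applied at 0.3 µg/mL; score merges spot fluorescence near 667 nm with signal-to-noise over triplicate slides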
Sam68 (KHDRBS1) = test: compounds binding KHDRBS1 protein – biochemical, small-molecule microarray, 635 nm fluorescence, primary screen (AID 1125); settings: higher = more signal;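 further: score merges 667 nm channel intensity with signal to noise over triplicate slides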
[7] = test system: Chordin-like protein 2 (CHRDL2); test: compounds binding chordin-like 2 – biochemical, small-molecule microarray, 635 nm fluorescence, primary screen (AID 1126); settings: fluorescence 635 nm, higher = more signal;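 further: printed compound slides probed with Chrdl2 protein at 4 µg/mL for 1 h at 4 C; score merges 667 nm emission intensity with signal to noise over three replicate slides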
[8] = molecular target: Concanavalin-A (Canavalia ensiformis) (UniProt P02866); test: compounds binding concanavalin A lectin – biochemical, small-molecule microarray, Alexa647 label, 635 nm, artefact control for SMM control protein annotation, primary screen (AID 1127); settings: ConA-A647 binding fluorescence, higher = more signal;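 further: z combines 667 nm emission intensity with signal-to-noise across three replicate slides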
Chain of Concanavalin-A (Canavalia ensiformis) (P02866 whole entry, looked up): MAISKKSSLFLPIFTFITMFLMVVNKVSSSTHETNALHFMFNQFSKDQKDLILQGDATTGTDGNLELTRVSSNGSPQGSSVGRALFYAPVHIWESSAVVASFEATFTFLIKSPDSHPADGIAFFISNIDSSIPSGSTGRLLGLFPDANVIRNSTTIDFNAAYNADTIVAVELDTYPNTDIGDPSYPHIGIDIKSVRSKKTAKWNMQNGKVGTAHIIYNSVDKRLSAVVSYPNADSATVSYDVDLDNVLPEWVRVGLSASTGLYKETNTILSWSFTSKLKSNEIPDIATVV

Chain of Albumin (Bos taurus) (P02769 whole entry, looked up): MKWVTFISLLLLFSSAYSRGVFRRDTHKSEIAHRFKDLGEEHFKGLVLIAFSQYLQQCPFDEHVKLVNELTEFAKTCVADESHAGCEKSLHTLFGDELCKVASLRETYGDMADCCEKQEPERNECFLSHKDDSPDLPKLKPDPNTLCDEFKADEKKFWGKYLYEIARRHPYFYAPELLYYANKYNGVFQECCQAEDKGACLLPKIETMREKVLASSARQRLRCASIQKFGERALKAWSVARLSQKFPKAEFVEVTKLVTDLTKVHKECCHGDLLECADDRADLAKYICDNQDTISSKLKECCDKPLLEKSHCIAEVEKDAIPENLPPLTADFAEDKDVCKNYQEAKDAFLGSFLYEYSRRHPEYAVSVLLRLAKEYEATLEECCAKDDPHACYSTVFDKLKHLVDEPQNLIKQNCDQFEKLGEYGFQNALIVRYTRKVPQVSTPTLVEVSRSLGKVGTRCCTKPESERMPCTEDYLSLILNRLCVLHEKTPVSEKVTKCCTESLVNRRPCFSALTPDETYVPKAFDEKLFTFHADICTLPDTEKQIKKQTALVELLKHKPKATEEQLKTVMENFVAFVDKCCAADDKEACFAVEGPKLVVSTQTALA

Row | Compound | composite z-score (Albumin (Bos taurus)) | composite Z-score [1] | composite z-score [2] | composite z-score [3] | composite z-score [4] | composite z-score [5] | composite z-score [6] | composite z-score (Sam68 (KHDRBS1)) | composite z-score [7] | composite z-score [8]
1 | COCCOC(=O)N1C(=O)[C@@]2(c3cc(C#CCCO)ccc31)[C@H](C(=O)N1CCCCCCC1)[C@H]1C(=O)O[C@H](c3ccccc3)[C@H](c3ccccc3)N1[C@@H]2c1ccccc1OCCO | 0.951 | 3.51 (inactive) | 1.46 | 0.662 | 0.599 | 2.89 | 0.359 | 1.32 | 1.14 | 1.09
2 | CC1(C)C(=O)C(c2ccccc2)=C2CN3C(=O)N(CCc4ccccc4)C(=O)C3(Cc3ccc(F)cc3)C=C21 (stereo not given) | 0.471 | 0.0294 (inactive) | 0.781 | 0.246 | 0.0225 | 1.39 | 0.155 | 0.222 | -1.21 | 0.477
3 | COc1ccc(NC(=O)O[C@H]2[C@@H]3OC(=O)[C@H](Cc4cccc(Br)c4)C/C=C/C[C@@H](Cc4cccc(Br)c4)C(=O)O[C@H]3[C@@H](OC)O[C@@H]2CO)cc1 | 0.259 | 0.878 (inactive) | 0.111 | 0.683 | 0.507 | 0.84 | 0.782 | 0.355 | 0.145 | 0.173
4 | COCCOC(=O)N1C(=O)[C@@]2(c3cc(C#Cc4ccc(OC)cc4)ccc31)[C@H](C(=O)NC[C@H](O)c1ccccc1)[C@H]1C(=O)O[C@H](c3ccccc3)[C@H](c3ccccc3)N1[C@@H]2c1ccc(OCCO)cc1 | 0.101 | -0.014 (inactive) | 0.0397 | -0.146 | 0.441 | 1.72 | 0.313 | 1.3 | 0.195 | 1.09
5 | Cc1cccc([C@H]2C[C@H]3C(Br)=C[C@@H]2C(=O)[C@]32CO2)c1 | -0.904 | 0.289 (inactive) | -0.125 | -0.16 | -0.255 | -0.498 | -0.552 | -0.721 | 0.563 | -0.051
6 | [N-]=[N+]=NCc1ccccc1[C@@H]1OC(c2ccc(OCCCO)cc2)=N[C@]1(Cc1ccccc1N=[N+]=[N-])C(=O)NCCN1CCOCC1 | 0.741 | 0.215 (inactive) | 0.202 | -0.0219 | 0.828 | 2.14 | 1.01 | 1.31 | 0.32 | 0.863
7 | CC(C)OC(=O)CC(=O)CC(O)c1ccc([N+](=O)[O-])cc1 (stereo not given) | 0.169 | -0.314 (inactive) | -0.0413 | 0.0215 | 0.152 | 0.666 | 0.447 | 0.543 | -1.23 | -0.122
8 | COCCOC(=O)N1C(=O)[C@@]2(c3cc(C#CCC(C(=O)OC)C(=O)OC)ccc31)[C@H](c1ccc(O)cc1)N1[C@H](c3ccccc3)[C@H](c3ccccc3)OC(=O)[C@H]1[C@@H]2C(=O)NC[C@H](O)c1ccccc1 | 0.781 | 0.7 (inactive) | -0.196 | -0.14 | 0.63 | 2.2 | 0.588 | 0.296 | -0.282 | 1.07
9 | CC1CC/C=C\[C@H]2OC34C=CCN(CCN5CCOCC5)C(=O)[C@H]3N(C(C)CO)C(=O)[C@@H]4C2C(=O)O1 (stereo not given in full) | -0.712 | 0.117 (inactive) | -0.129 | -0.0741 | 0.738 | 1.57 | -0.221 | 0.19 | -0.231 | -0.371
10 | COCCOC(=O)N1C(=O)[C@@]2(c3cc(C#CCNC(N)=O)ccc31)[C@H](c1ccc(O)cc1)N1[C@H](c3ccccc3)[C@H](c3ccccc3)OC(=O)[C@H]1[C@@H]2C(=O)N1CCN(c2ncccn2)CC1 | 0.678 | 0.529 (inactive) | 0.344 | -0.175 | 0.506 | 2.41 | 0.566 | 1.27 | 0.279 | 1.1
